Data published in PubChem BioAssay.
The source made the active and inactive calls.

Tests used:
[1] = binders of probe aFSTL3 on microarray, primary screen, stem cell growth factor project, biochemical, small-molecule microarray, fluorescence 635/667 (AID 1064); settings: higher = more signal;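 note: measures binding of the biotinylated anti-FSTL3 antibody to printed compounds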
[2] = binders from COS7 lysate, DM2A8 probe, primary screen, torsin A project, cell lysate, small-molecule microarray, fluorescence 635/667 (AID 1065); settings: higher = more signal, COS7 lysate expressing mutant human TOR1A
[3] = binders of probe aFGF2 on microarray, primary screen, stem cell growth factor project, biochemical, small-molecule microarray, fluorescence 635/667 (AID 1067); settings: higher = more signal;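 note: measures binding of biotinylated aFGF2 protein to printed compounds on slides; z-score merges feature fluorescence and signal-to-noise across triplicate slides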
[4] = binders of probe aFGF10 on microarray, primary screen, stem cell growth factor project, biochemical, small-molecule microarray, fluorescence 635/667 (AID 1071); settings: higher = more signal;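 note: score merges 667 nm spot intensity and signal to noise from triplicate slides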
[5] = molecular target: Neurogenic locus notch homolog protein 2 (Homo sapiens) (UniProt Q04721); assay: Notch2 binders on small-molecule microarrays, primary screen, biochemical, small-molecule microarray, 635 nm fluorescence, stem cell growth factors (AID 1073); settings: Notch2 binding, higher = more signal
Neurogenic locus notch homolog protein 2 (Homo sapiens), sequence (Q04721 whole entry, looked up, canonical isoform): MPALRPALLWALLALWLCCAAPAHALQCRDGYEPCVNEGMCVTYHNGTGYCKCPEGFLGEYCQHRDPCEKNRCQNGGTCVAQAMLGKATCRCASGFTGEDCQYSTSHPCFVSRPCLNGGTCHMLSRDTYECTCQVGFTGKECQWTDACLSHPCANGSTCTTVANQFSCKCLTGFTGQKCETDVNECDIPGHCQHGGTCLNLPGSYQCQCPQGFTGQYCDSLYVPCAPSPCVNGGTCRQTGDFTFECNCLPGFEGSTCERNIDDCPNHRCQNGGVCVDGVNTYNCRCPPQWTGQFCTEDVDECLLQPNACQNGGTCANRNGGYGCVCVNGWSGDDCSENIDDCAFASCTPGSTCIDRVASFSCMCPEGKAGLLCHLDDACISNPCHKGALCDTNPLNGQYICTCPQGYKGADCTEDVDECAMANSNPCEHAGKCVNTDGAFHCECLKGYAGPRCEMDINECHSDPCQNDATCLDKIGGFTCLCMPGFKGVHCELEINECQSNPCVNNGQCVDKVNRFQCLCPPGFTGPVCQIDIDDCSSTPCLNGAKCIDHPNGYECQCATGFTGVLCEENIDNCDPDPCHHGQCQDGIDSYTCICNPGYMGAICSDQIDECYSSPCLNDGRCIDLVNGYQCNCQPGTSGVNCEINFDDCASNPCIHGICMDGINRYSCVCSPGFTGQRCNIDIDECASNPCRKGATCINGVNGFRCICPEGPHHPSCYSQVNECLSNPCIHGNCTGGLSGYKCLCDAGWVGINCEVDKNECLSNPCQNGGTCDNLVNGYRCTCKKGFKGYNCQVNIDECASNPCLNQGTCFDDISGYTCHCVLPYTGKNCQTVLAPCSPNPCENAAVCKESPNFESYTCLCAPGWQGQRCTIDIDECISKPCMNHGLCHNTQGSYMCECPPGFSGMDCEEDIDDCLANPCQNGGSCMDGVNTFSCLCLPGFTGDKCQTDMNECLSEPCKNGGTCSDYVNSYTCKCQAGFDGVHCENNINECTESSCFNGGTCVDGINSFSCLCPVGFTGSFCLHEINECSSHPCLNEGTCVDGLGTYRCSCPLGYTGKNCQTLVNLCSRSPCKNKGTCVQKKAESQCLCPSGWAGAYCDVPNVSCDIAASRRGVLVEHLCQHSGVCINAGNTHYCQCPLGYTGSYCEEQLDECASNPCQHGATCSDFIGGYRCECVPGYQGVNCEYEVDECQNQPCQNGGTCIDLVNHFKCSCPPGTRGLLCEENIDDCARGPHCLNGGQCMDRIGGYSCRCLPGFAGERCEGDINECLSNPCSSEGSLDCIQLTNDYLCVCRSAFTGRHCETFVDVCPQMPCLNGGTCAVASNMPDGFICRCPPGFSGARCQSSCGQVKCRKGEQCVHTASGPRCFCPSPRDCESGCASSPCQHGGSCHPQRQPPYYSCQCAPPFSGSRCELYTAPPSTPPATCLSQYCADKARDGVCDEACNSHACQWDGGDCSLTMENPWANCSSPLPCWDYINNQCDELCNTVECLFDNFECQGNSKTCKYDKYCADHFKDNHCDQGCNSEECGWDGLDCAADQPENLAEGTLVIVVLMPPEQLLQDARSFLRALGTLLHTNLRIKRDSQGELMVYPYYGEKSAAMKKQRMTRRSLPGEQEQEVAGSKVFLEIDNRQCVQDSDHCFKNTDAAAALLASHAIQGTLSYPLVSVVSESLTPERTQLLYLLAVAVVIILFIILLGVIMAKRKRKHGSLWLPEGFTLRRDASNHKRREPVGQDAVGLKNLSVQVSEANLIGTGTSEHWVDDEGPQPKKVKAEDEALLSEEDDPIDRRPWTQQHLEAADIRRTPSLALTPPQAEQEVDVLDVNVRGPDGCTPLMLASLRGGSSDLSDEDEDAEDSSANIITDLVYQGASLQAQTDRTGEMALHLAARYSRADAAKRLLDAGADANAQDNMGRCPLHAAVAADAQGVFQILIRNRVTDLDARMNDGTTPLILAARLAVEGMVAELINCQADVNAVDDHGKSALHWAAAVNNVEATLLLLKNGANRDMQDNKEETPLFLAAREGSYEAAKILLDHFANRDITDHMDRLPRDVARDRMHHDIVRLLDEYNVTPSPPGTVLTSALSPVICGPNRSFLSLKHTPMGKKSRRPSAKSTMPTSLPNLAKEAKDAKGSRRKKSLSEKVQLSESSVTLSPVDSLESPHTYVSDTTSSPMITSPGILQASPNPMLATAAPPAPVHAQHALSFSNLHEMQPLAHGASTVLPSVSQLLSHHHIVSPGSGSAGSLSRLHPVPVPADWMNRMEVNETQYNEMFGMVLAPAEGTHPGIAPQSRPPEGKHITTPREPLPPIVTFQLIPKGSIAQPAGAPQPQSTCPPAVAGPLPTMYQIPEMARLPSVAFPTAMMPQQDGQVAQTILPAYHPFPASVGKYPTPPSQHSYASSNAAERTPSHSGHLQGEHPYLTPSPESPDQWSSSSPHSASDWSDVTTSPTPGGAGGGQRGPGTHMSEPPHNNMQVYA

[6] = molecular target: Pro-neuregulin-1, membrane-bound isoform (Homo sapiens) (UniProt Q02297); assay: NRG1 binders on small-molecule microarrays, primary screen, psychiatric disease protein project, biochemical, small-molecule microarray, fluorescence 635/667 (AID 1075); settings: NRG1 binding, 635 nm fluorescence, higher = more signal;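 note: score combines 667 nm spot fluorescence with signal to noise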
Pro-neuregulin-1, membrane-bound isoform (Homo sapiens), sequence (Q02297 whole entry, looked up, the tested form may be a part, canonical isoform): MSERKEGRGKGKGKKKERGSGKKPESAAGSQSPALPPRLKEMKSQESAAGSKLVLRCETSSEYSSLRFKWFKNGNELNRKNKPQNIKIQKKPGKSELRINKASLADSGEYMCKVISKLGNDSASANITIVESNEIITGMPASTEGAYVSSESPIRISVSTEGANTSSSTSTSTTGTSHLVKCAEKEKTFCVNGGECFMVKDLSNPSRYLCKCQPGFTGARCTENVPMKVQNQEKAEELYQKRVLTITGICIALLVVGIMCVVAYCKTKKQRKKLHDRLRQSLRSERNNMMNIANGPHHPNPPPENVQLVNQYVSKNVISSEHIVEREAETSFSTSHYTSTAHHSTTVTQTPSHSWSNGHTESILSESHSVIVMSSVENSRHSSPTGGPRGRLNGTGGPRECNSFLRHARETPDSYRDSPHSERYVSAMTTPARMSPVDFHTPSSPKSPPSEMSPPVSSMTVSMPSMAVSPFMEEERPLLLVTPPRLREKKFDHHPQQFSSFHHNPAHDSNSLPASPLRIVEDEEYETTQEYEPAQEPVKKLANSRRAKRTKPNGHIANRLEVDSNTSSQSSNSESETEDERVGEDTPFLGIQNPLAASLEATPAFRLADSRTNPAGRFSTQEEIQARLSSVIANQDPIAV

[7] = system: Neuregulin-1 EGF-like domain; assay: binders of neuregulin-1 EGF-like domain, primary screen, biochemical, small-molecule microarray, 635 nm fluorescence (AID 1081); settings: small-molecule microarray binding, higher = more signal;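 note: binding of the protein to compounds printed on small-molecule microarray slides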
[8] = FRG1 promoter luciferase signal modulators, primary screen, FRG1 inhibition for FSHD, cell-based, C2C12 myotubes, firefly/Renilla luciferase, luminescence (AID 1084); settings: higher = more signal, called active from +8 up or from −8 down
[9] = binders of probe aFST on microarray, primary screen, stem cell growth factor project, biochemical, small-molecule microarray, fluorescence 635/667 (AID 1086); settings: higher = more signal;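 note: score merges 667 nm fluorescence with signal-to-noise of each printed compound spot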
[10] = binders of probe aHhip on microarray, primary screen, stem cell growth factor project, biochemical, small-molecule microarray, fluorescence 635/667 (AID 1087); settings: higher = more signal;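 note: score merges spot fluorescence at 667nm with spot signal to noise ratio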
[11] = system: PRMT1 (protein arginine N-methyltransferase 1); assay: PRMT1 binders on small-molecule microarrays, primary screen, biochemical, small-molecule microarray, 635 nm fluorescence (AID 1088); settings: small-molecule microarray binding, higher = more signal;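 note: binding of Prmt1 protein to compounds spotted on small-molecule microarray slides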
[12] = yeast growth modulation, basal conditions, primary screen, YJM789 clinical isolate, OD600, 24 h (AID 1089);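 note: growth of clinical yeast isolate S. cerevisiae YJM 789 seeded 1000 cells per well; test concentration not given here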; settings: S. cerevisiae YJM789 growth, higher = more signal, called active from +8 up or from −8 down
[13] = fission yeast growth modulation, primary screen, strain 972, OD600, 24 h, no modulator (AID 1090);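 note: basal condition with compound alone and no growth modifier present; test concentration not given here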; settings: S. pombe 972 growth, higher = more signal, called active from +8 up or from −8 down
[14] = S. cerevisiae growth modulation with rapamycin, primary screen, strain BY4716, OD600, 96 h (AID 1091); settings: higher = more signal, called active from +8 up or from −8 down; note: test concentration not given here
[15] = molecular target: Torsin-1A-interacting protein 2 (Homo sapiens) (UniProt Q8NFQ8); assay: LULL1 binders on small-molecule microarray, primary screen, cell lysate, human LULL1 lysate, 635/667 nm fluorescence (AID 1092); settings: hLULL1 lysate binding, 635 nm fluorescence, higher = more signal;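 note: probe is lysate of COS7 cells overexpressing human LULL1; score merges per-feature 667 nm fluorescence with signal-to-noise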
Torsin-1A-interacting protein 2 (Homo sapiens), sequence (Q8NFQ8 whole entry, looked up): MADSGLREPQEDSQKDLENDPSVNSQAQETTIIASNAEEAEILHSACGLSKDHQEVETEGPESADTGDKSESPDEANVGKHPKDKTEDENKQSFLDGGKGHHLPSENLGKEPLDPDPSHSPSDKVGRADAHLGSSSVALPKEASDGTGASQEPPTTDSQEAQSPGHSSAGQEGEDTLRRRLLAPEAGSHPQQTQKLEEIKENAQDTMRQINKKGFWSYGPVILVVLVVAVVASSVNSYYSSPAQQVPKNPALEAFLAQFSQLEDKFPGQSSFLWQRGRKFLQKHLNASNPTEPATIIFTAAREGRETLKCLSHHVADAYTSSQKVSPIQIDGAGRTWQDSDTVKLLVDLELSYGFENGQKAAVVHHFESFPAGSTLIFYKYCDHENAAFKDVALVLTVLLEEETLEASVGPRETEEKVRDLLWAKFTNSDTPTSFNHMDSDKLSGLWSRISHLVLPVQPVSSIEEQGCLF

[16] = E. coli growth modulation, two-sided OD650, primary screen, E. coli filamentation project, strain DRC41, 24 h (AID 1093); settings: OD650, 24 h, higher = more signal, called active from +8 up or from −8 down;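 note: MC1000 strain lacking acrAB efflux and sulA so SOS filamentation is blocked; test concentration not given here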
[17] = small-molecule microarray binders of probe aLefty2, primary screen, biochemical, biotinylated probe, 635/667 nm fluorescence (AID 1094); settings: higher = more signal;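 note: score merges spot fluorescence near 667 nm with spot signal-to-noise ratio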
[18] = system: Noggin (protein binding on small-molecule microarray); assay: Noggin binders on small-molecule microarray, primary screen, biochemical, 635/667 nm fluorescence (AID 1095); settings: 635 nm fluorescence, higher = more signal;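 note: score merges 667 nm feature fluorescence with signal to noise over triplicate slides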
[19] = molecular target: Neurogenic locus notch homolog protein 3 (Homo sapiens) (UniProt Q9UM47); assay: NOTCH3 binders on small-molecule microarray, primary screen, biochemical, 635/667 nm fluorescence (AID 1096); settings: NOTCH3 binding, 635 nm fluorescence, higher = more signal
[20] = small-molecule microarray binders of probe aEGFR, primary screen, biochemical, biotinylated probe, 635/667 nm fluorescence (AID 1097); settings: higher = more signal;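 note: probe is a biotinylated anti-EGFR antibody binding compounds printed on slides; score combines fluorescence near 667 nm and signal to noise of each spot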

Compound	composite z-score [1]	composite z-score [2]	composite z-score [3]	composite z-score [4]	composite z-score [5]	composite z-score [6]	composite z-score [7]	z-score [8]	composite z-score [9]	composite z-score [10]	composite z-score [11]	z-score [12]	z-score [13]	z-score [14]	composite z-score [15]	z-score [16]	composite z-score [17]	composite z-score [18]	composite z-score [19]	composite z-score [20]
COC(=O)C(CC#Cc1ccc2c(c1)[C@]1(C(=O)N2)[C@H](C(N)=O)[C@H]2C(=O)O[C@H](c3ccccc3)[C@H](c3ccccc3)N2[C@@H]1c1ccc(O)cc1)C(=O)OC	-0.343	-0.067	-0.245	-1.28	-0.618	0.205	0.699	-0.117 (inactive)	-0.882	0.384	-0.95	0.337 (inactive)	-1.04 (inactive)	0.484 (inactive)	0.0509	1.61 (inactive)	-0.117	-1.1	-1.23	-0.442
CC(C)(C)OC(=O)CC[C@@]1(C(=O)NCc2ccccc2)N=C(c2ccc(OCCCO)cc2)O[C@@H]1c1ccccc1CN=[N+]=[N-]	0.492	1.41	0.015	1.18	1.49	1.16	1.15	0.59 (inactive)	1.19	-0.148	1.53	-0.0222 (inactive)	-0.0704 (inactive)	-0.13 (inactive)	2.3	2.64 (inactive)	0.387	0.958	1.14	0.236
COCCCNC(=O)[C@@]1(Cc2ccccc2)N=C(c2ccc(OCCCO)cc2)O[C@H]1c1ccccc1N=[N+]=[N-]	1.38	0.768	0.269	0.727	1.14	0.276	1.13	-1.37 (inactive)	0.836	-0.121	0.85	0.448 (inactive)	-0.051 (inactive)	2.71 (inactive)	2.47	1.59 (inactive)	0.612	1.89	0.773	0.247
COc1ccc(/C=C/C(=O)c2cccc(OCC(=O)OC(C)(C)C)c2)cc1	0.158	0.0968	-0.17	-0.672	-0.466	0.421	0.284	4.17 (inactive)	-0.126	-0.226	0.898	0.0268 (inactive)	-2.14 (inactive)	10.9 (active)	1.21	0.328 (inactive)	-0.102	-0.584	-0.974	-0.304
CCCNC(=O)[C@@]1(Sc2ccc(C)cc2)CC(=O)N(Cc2cc(C(F)(F)F)cc(C(F)(F)F)c2)[C@@H]1c1ccc(CO)cc1I	0.71	0.273	-0.0775	-0.84	-0.472	1.16	0.242	-1.25 (inactive)	0.267	-0.0237	0.491	-5.07 (inactive)	-5.46 (inactive)	-0.894 (inactive)	1.03	3.43 (inactive)	0.024	-1.35	-0.168	-0.118
COCCOC(=O)N1C(=O)[C@@]2(c3cc(C#CC4(O)CCCCCC4)ccc31)[C@H](c1ccc(O)cc1)N1[C@H](c3ccccc3)[C@H](c3ccccc3)OC(=O)[C@H]1[C@@H]2C(N)=O	-0.0102	1.54	0.103	0.631	0.397	1.1	0.874	-0.868 (inactive)	0.351	-0.0173	1.5	-0.549 (inactive)	-3.29 (inactive)	-0.624 (inactive)	2.01	2.01 (inactive)	0.178	0.0282	0.928	-0.0924
COc1ccc([Si](C)(C)[C@H]2[C@H](CCO)O[C@@]3(C(=O)N(Cc4ccc(N5C(=O)c6cccc7cccc5c67)cc4)c4ccccc43)[C@@H]2C)cc1	0.633	-0.213	-0.0692	-0.397	-0.831	1.1	0.657	-4.45 (inactive)	0.025	-0.261	0.126	0.341 (inactive)	0.472 (inactive)	26 (active)	0.589	2.02 (inactive)	-0.169	-0.688	-0.601	-0.272
CC(=O)OC(C/C=C\B1OC(C)(C)C(C)(C)O1)c1ccccc1 (stereo not given)	0.696	0.0193	-0.038	-1.06	-0.542	-0.451	-0.679	-1.52 (inactive)	-0.0273	-0.353	-0.0413	-2.82 (inactive)	-4.32 (inactive)	-3.49 (inactive)	-0.126	-3.15 (inactive)	-0.0231	-0.502	-0.761	-0.268
CCCCCN1CC=CC23O[C@@H]4/C=C\CCC(C)OC(=O)C4[C@H]2C(=O)N(CCO)[C@@H]3C1=O (stereo not given in full)	0.767	2.14	-0.216	-0.807	-0.762	0.77	1.13	0.569 (inactive)	-0.639	-0.16	-0.754	-0.139 (inactive)	-1.24 (inactive)	-0.0531 (inactive)	1.45	2.35 (inactive)	-0.139	-1.36	-0.728	-0.317
